Values joined by “and” are separate entries in the source; they are usually repeats but may differ in a detail not shown here. Equal values may be shown once. About 2,000 (36%) of roughly 5,500 compounds were called active. Another 18% or so got no clear call; they are omitted. Rule as the data show it: active = normalized growth mostly below about 0.91 (no sharp cut-off); inconclusive = no clear call, values can overlap the other calls; inactive = mostly above about 0.92. This is one part of the list.
Test: chemical genetic growth profiling, strain panel (AID 1159580);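 also: tested at 20 µM; growth read once vehicle control cultures reached saturation at 30 °C; 1 = growth at the plate median or of vehicle wells; lower values mean less growth of the strain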
Details: growth OD

Measured: normalized growth

O=S(=O)(N/N=C\c1ccc(Cl)cc1)c1ccc(-c2ccccn2)s1
active: S. cerevisiae deletion strains, locus YKL190W, strain CNB1, stronger effect = lower value 0.924 | S. cerevisiae deletion strains, locus YLR039C, strain RIC1, stronger effect = lower value 0.465 | S. cerevisiae deletion strains, locus YLR262C, strain YPT6, stronger effect = lower value 0.427 | S. cerevisiae deletion strains, locus YNL298W, strain CLA4 (second series), stronger effect = lower value 0.826 | S. cerevisiae deletion strains, locus YNR030W, strain Alg12, stronger effect = lower value 0.856 | S. cerevisiae strains, strain wild type, stronger effect = lower value 0.897
inactive: S. cerevisiae deletion strains, locus YAL013W, strain DEP1, stronger effect = lower value 0.973 | S. cerevisiae deletion strains, locus YAR019C, strain CDC15, stronger effect = lower value 0.993 | S. cerevisiae deletion strains, locus YBL105C, strain PKC1, stronger effect = lower value 0.981 | S. cerevisiae deletion strains, locus YBR135W, strain CKS1, stronger effect = lower value 0.98 | S. cerevisiae deletion strains, locus YBR136W, strain MEC1, stronger effect = lower value 0.982 | S. cerevisiae deletion strains, locus YBR160W, strain CDC28, stronger effect = lower value 0.969 | S. cerevisiae deletion strains, locus YBR229C, strain ROT2, stronger effect = lower value 0.994 | S. cerevisiae deletion strains, locus YDL017W, strain CDC7, stronger effect = lower value 0.978 | S. cerevisiae deletion strains, locus YDL028C, strain MPS1, stronger effect = lower value 0.969 | S. cerevisiae deletion strains, locus YDL101C, strain DUN1, stronger effect = lower value 0.979 and 0.977 | S. cerevisiae deletion strains, locus YDL108W, strain KIN28, stronger effect = lower value 0.976 | S. cerevisiae deletion strains, locus YDL132W, strain cdc53, stronger effect = lower value 0.975 | S. cerevisiae deletion strains, locus YDL134C, strain PPH21, stronger effect = lower value 0.931 | S. cerevisiae deletion strains, locus YDL214C, strain PRR2, stronger effect = lower value 0.98 | S. cerevisiae deletion strains, locus YDR052C, strain DBF4, stronger effect = lower value 0.97 | S. cerevisiae deletion strains, locus YDR054C, strain cdc34, stronger effect = lower value 0.979 | S. cerevisiae deletion strains, locus YDR150W, strain NUM1, stronger effect = lower value 0.976 | S. cerevisiae deletion strains, locus YDR226W, strain ADK1, stronger effect = lower value 0.988 | S. cerevisiae deletion strains, locus YDR477W, strain SNF1, stronger effect = lower value 0.958 | S. cerevisiae deletion strains, locus YEL061C, strain CIN8, stronger effect = lower value 0.935 | S. cerevisiae deletion strains, locus YER123W, strain YCK3, stronger effect = lower value 0.96 | S. cerevisiae deletion strains, locus YER133W, strain GLC7, stronger effect = lower value 0.99 | S. cerevisiae deletion strains, locus YFL009W, strain cdc4, stronger effect = lower value 0.974 | S. cerevisiae deletion strains, locus YFL029C, strain CAK1, stronger effect = lower value 0.994 | S. cerevisiae deletion strains, locus YFR003C, strain YPI1, stronger effect = lower value 0.976 | S. cerevisiae deletion strains, locus YFR019W, strain FAB1, stronger effect = lower value 0.976 | S. cerevisiae deletion strains, locus YFR028C, strain CDC14, stronger effect = lower value 0.973 | S. cerevisiae deletion strains, locus YGR040W, strain KSS1, stronger effect = lower value 0.96 | S. cerevisiae deletion strains, locus YGR052W, strain FMP48, stronger effect = lower value 0.947 | S. cerevisiae deletion strains, locus YGR078C, strain PAC10, stronger effect = lower value 0.975 | S. cerevisiae deletion strains, locus YGR092W, strain DBF2, stronger effect = lower value 0.942 | S. cerevisiae deletion strains, locus YHR030C, strain SLT2, stronger effect = lower value 0.797 and 1.04 | S. cerevisiae deletion strains, locus YHR079C, strain IRE1, stronger effect = lower value 1.07 | S. cerevisiae deletion strains, locus YHR082C, strain KSP1, stronger effect = lower value 1.02 | S. cerevisiae deletion strains, locus YHR087W, strain rtc3, stronger effect = lower value 0.998 | S. cerevisiae deletion strains, locus YHR205W, strain SCH9, stronger effect = lower value 0.983 | S. cerevisiae deletion strains, locus YIL147C, strain SLN1, stronger effect = lower value 0.975 | S. cerevisiae deletion strains, locus YJL095W, strain BCK1, stronger effect = lower value 0.961 | S. cerevisiae deletion strains, locus YJL128C, strain PBS2, stronger effect = lower value 0.946 | S. cerevisiae deletion strains, locus YJL157C, strain FAR1, stronger effect = lower value 0.98 | S. cerevisiae deletion strains, locus YJL187C, strain SWE1, stronger effect = lower value 1.02 | S. cerevisiae deletion strains, locus YJR016C, strain ILV3, stronger effect = lower value 0.976 | S. cerevisiae deletion strains, locus YJR043C, strain POL32, stronger effect = lower value 0.947 | S. cerevisiae deletion strains, locus YJR066W, strain TOR1 (second series), stronger effect = lower value 0.996 | S. cerevisiae deletion strains, locus YJR066W, strain TOR1, stronger effect = lower value 1.05 | S. cerevisiae deletion strains, locus YJR075W, strain HOC1, stronger effect = lower value 0.988 | S. cerevisiae deletion strains, locus YKL048C, strain ELM1, stronger effect = lower value 0.959 | S. cerevisiae deletion strains, locus YKL067W, strain YNK1, stronger effect = lower value 0.976 | S. cerevisiae deletion strains, locus YKL101W, strain HSL1, stronger effect = lower value 0.949 | S. cerevisiae deletion strains, locus YKL193C, strain SDS22, stronger effect = lower value 0.977 | S. cerevisiae deletion strains, locus YKL203C, strain TOR2, stronger effect = lower value 1.04 | S. cerevisiae deletion strains, locus YLR058C, strain SHM2 (second series), stronger effect = lower value 0.996 | S. cerevisiae deletion strains, locus YLR085C, strain ARP6, stronger effect = lower value 0.912 | S. cerevisiae deletion strains, locus YLR113W, strain HOG1, stronger effect = lower value 0.888 | S. cerevisiae deletion strains, locus YLR133W, strain CKI1, stronger effect = lower value 0.967 | S. cerevisiae deletion strains, locus YLR403W, strain SFP1, stronger effect = lower value 0.95 | S. cerevisiae deletion strains, locus YML070W, strain DAK1, stronger effect = lower value 0.938 | S. cerevisiae deletion strains, locus YML094W, strain GIM5, stronger effect = lower value 0.95 | S. cerevisiae deletion strains, locus YMR001C, strain CDC5, stronger effect = lower value 0.99 | S. cerevisiae deletion strains, locus YMR205C, strain PFK2 (second series), stronger effect = lower value 0.969 | S. cerevisiae deletion strains, locus YMR219W, strain ESC1, stronger effect = lower value 0.998 | S. cerevisiae deletion strains, locus YMR263W, strain SAP30, stronger effect = lower value 0.976 | S. cerevisiae deletion strains, locus YMR277W, strain FCP1, stronger effect = lower value 0.978 | S. cerevisiae deletion strains, locus YMR307W, strain GAS1, stronger effect = lower value 0.712 | S. cerevisiae deletion strains, locus YNL006W, strain LST8, stronger effect = lower value 0.994 | S. cerevisiae deletion strains, locus YNL020C, strain ARK1, stronger effect = lower value 0.953 | S. cerevisiae deletion strains, locus YNL128W, strain TEP1, stronger effect = lower value 0.975 | S. cerevisiae deletion strains, locus YNL153C, strain GIM3, stronger effect = lower value 0.976 | S. cerevisiae deletion strains, locus YNL161W, strain CBK1, stronger effect = lower value 0.986 | S. cerevisiae deletion strains, locus YNL183C, strain NPR1, stronger effect = lower value 0.967 | S. cerevisiae deletion strains, locus YNL207W, strain RIO2, stronger effect = lower value 0.977 | S. cerevisiae deletion strains, locus YNL222W, strain SSU72, stronger effect = lower value 0.978 | S. cerevisiae deletion strains, locus YNL307C, strain MCK1 (second series), stronger effect = lower value 0.969 | S. cerevisiae deletion strains, locus YNL322C, strain KRE1, stronger effect = lower value 1 | S. cerevisiae deletion strains, locus YOL006C, strain TOP1, stronger effect = lower value 0.838 | S. cerevisiae deletion strains, locus YOL078W, strain AVO1, stronger effect = lower value 0.963 | S. cerevisiae deletion strains, locus YOL136C, strain PFK27, stronger effect = lower value 0.94 | S. cerevisiae deletion strains, locus YOR061W, strain CKA2, stronger effect = lower value 0.966 | S. cerevisiae deletion strains, locus YOR119C, strain RIO1, stronger effect = lower value 1.01 | S. cerevisiae deletion strains, locus YOR231W, strain MKK1, stronger effect = lower value 0.945 | S. cerevisiae deletion strains, locus YOR329C, strain SCD5, stronger effect = lower value 0.984 | S. cerevisiae deletion strains, locus YPL031C, strain PHO85, stronger effect = lower value 0.969 | S. cerevisiae deletion strains, locus YPL055C, strain LGE1, stronger effect = lower value 1.1 | S. cerevisiae deletion strains, locus YPL153C, strain RAD53, stronger effect = lower value 0.963 | S. cerevisiae deletion strains, locus YPL204W, strain HRR25, stronger effect = lower value 0.951 | S. cerevisiae deletion strains, locus YPL209C, strain IPL1, stronger effect = lower value 0.974 | S. cerevisiae deletion strains, locus YPL241C, strain CIN2, stronger effect = lower value 0.894 | S. cerevisiae deletion strains, locus YPL256C, strain CLN2, stronger effect = lower value 1.03 | S. cerevisiae deletion strains, locus YPR025C, strain CCL1, stronger effect = lower value 0.982 | S. cerevisiae deletion strains, locus YPR106W, strain ISR1, stronger effect = lower value 0.986 | S. cerevisiae deletion strains, locus YPR111W, strain DBF20, stronger effect = lower value 0.967 | S. cerevisiae deletion strains, locus YPR135W, strain CTF4, stronger effect = lower value 0.711 | S. cerevisiae deletion strains, strain NNK1, stronger effect = lower value 0.996 | S. cerevisiae deletion strains, strain TSCII, stronger effect = lower value 0.984

Reference: PubChem BioAssay AID1159580 (chemical genetic matrix, 2015)
